Screens as filed in PubChem BioAssay.
A selection: hits, their analogues and other compounds. The true share with any hit is near 7.3%.
Vaccinia mCherry: vaccinia inhibition (mCherry reporter); AID 720579; hit rate 0.63% among 310,000; Potency, µM (doses to about 36.5 µM), usual class: inhibitors; Vaccinia virus mCherry reporter infection, fluorescence; calls by dose curve; tested in A549 cells; also: nearly all actives have a fitted effect of over 35% in size
HCV inh: HCV inhibition | Huh7.5.1 HCVcc-Cre infection, luciferase reporter, 44 h | Potency, µM (top dose mostly 41.8 µM), hits mostly inhibitors | hit rate 3.4% among 340,000; active = well fitted inhibition curve with a large enough effect; inconclusive = small, poorly fitted or top-dose-only effect, or another doubt; inactive = no such curve, though single readings can be large or run the other way
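Antiviral activity was scored by luciferase reporter output from cells infected with HCVcc-Cre (~0.5 moi) in presence of compound, 44 h infection period, cells seeded 1,000/well 4 h prior.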
FMDV inh: foot and mouth disease virus antiviral activity; hit rate 1.2% among 410,000; FMDV antiviral cell-based qHTS; Potency, µM (top dose mostly 57.9 µM), hits mostly inhibitors; calls by dose curve; tested in HEK293T cells; also: read-out not given here; nearly all actives have a fitted effect of over 45% in size
HCMV antiviral: human cytomegalovirus inhibition | HFF cells, HCMV-luciferase reporter, 72 h; stronger effect = lower value | activity change, negative = inhibition, % at 57.5 µM | hit rate 4.5% among 410,000; in the data active = activity change below about -60%; inconclusive = no clear call, values can overlap the other calls; inactive = above about -39%
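Inhibition of viral replication was scored as loss of reporter luminescence in HFFs infected with HCMV-luciferase (MOI 1 PFU/cell) for 72 h; compounds tested at 2 doses, normalized to buffer and Salinomycin controls.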
Vaccinia Venus: inhibitors of vaccinia virus (Venus reporter) | hit rate 0.46% among 330,000 | Potency, µM (top dose mostly 36.5 µM), actives largely listed as inhibitors | Vaccinia virus Venus reporter expression, fluorescence; calls by dose curve; tested in A549 cells; also: nearly all actives have a fitted effect of over 30% in size
Hits are given with their value; i = inactive; ? = inconclusive; nt = no result given.

SMILES	Vaccinia mCherry	HCV inh	FMDV inh	HCMV antiviral	Vaccinia Venus
O=C(c1ccco1)N1CCN(c2cc(N3CCOCC3)c(F)cc2[N+](=O)[O-])CC1	i	i	i	-102.8	i
O=C(NNc1nc(-c2ccccc2)cs1)c1cccs1	i	?	i	i	i
CCOC(=O)c1cccc(NC(=O)/C=C/c2cccc([N+](=O)[O-])c2)c1	nt	?	?	i	nt
COc1cccc(CNc2nc(NC(C)C)nc3ccsc23)c1	i	nt	?	i	?
CC(Sc1nc2c([nH]c3ccccc32)c(=O)n1-c1ccccc1)c1ccccc1 (configuration not stated)	i	nt	i	-83	i
O=C(c1ccc(Cn2c(=O)[nH]c3ccccc3c2=O)cc1)N1CCN(c2ccc(Cl)cc2)CC1	nt	11µM	i	?	nt
CC(=O)Nc1ccc(C2C(=O)c3ccccc3C2=O)cc1	i	?	20µM	i	i
CCOC(=O)[C@]12CCCC=C1N(CCc1ccc(OC)c(OC)c1)C(=O)[C@H](CC(=O)N1CCCCC1)C2	i	nt	i	i	i
COc1cc(/C=C2\SC(=S)NC2=O)ccc1OS(=O)(=O)c1ccccc1	nt	i	nt	nt	nt
Fc1ccc(CSc2nncn3c2cc2occc23)c(Cl)c1	i	nt	i	i	i
COc1ccc2sc(-c3ccc(N(C)C)cc3)c(C#CCCO)c2c1	?	1.4µM	i	i	?
O=C(Nc1ccccc1C(=O)N1CCCCCC1)c1ccccc1	i	i	i	-64	i
COC(=O)c1ccc(CSc2nnc(-c3ccncc3)o2)cc1	i	i	i	-68	i
Cc1cc(C)n2nc(C(=O)NC(c3ccccc3)c3ccccc3)nc2n1	i	?	i	-74.1	i
O=C(c1cnn2c(C(F)(F)F)cc(-c3ccccc3)nc12)N1CCCCC1c1cccnc1 (configuration not stated)	i	i	i	?	i
Cc1nc2ccccc2c2oc(C(=O)NCc3ccc4c(c3)OCO4)cc12	?	8.91µM	?	?	?
O=C(NNC(=O)c1ccccc1-c1ccccc1C(=O)O)c1ccccc1	i	i	i	i	i
Cc1ccc(N=Nc2c(N)[nH]n3c(=O)cc(-c4ccccc4)nc23)cc1	i	13µM	i	-81	i
Cc1ccc2c(c1)nnn2C1CCN(S(=O)(=O)c2ccc(C(=O)O)cc2)CC1	i	i	i	-67	i
Cc1ccc(C=Nc2ccc(N(C)C)cc2)o1	i	i	i	-76	i
O=C(NCCc1ccccc1)c1ccc2c(c1)N(Cc1ccc(F)cc1Cl)C(=O)CS2	i	nt	i	i	i
CC(Oc1ccc(C(=O)c2ccccc2)cc1)C(=O)Nc1ccc(S(N)(=O)=O)cc1 (configuration not stated)	i	?	i	-68.1	i
COc1cc(C)c(C)cc1S(=O)(=O)N1CCN(Cc2ccccc2)CC1	i	i	nt	-62.2	i
COc1ccc(/C=N/NC(=O)c2nc(-c3ccccc3)n(-c3ccccc3)n2)c(O)c1	3.16µM	?	i	?	?
COc1ccc(C(=O)NCC(=O)N2CCC(Cc3ccccc3)CC2)cc1OC	i	i	?	i	i
SMILES	Vaccinia mCherry	HCV inh	FMDV inh	HCMV antiviral	Vaccinia Venus
COc1ccc(C)cc1NC(=O)Cn1c(=O)n(Cc2nc(C)no2)c(=O)c2ccccc21	i	nt	i	i	i
CC(C)C[C@H]1CN([C@@H](CC(C)C)CN2CCC[C@@H]2CN2C(=S)NC[C@@H]2Cc2ccc(O)cc2)C(=S)N1CCc1ccccc1	i	nt	i	i	i
CC1=C(C(=O)OCc2ccccc2)C(c2cccc([N+](=O)[O-])c2)NC(=O)N1 (configuration not stated)	nt	?	i	i	nt
CCO[C@H]1C[C@@H](c2ccc(CC)cc2)N(S(=O)(=O)c2ccc(C)cc2)C2CC(c3ccc(CC)cc3)N(S(=O)(=O)c3ccc(C)cc3)CC21 (some centres not stated)	i	nt	i	i	i
CCOC(=O)c1cc(-c2ccccc2)n(CC2CC(c3ccc(OC)cc3)=NO2)n1 (configuration not stated)	i	?	i	i	i
COc1ccc(/C=N\NC(=O)c2ccccc2OC)cc1COc1c(F)c(F)c(F)c(F)c1F	i	?	i	i	i
Cc1ccc(OCC(=O)Nc2cc(-c3cccc(C)c3)nn2-c2ccccc2)cc1	i	nt	i	i	i
CSc1cccc(NC(=O)CCNS(=O)(=O)c2ccc3[nH]c(=O)oc3c2)c1	i	i	i	i	i
COc1ccc(NC(=O)CSC2=Nc3ccccc3C3=NC(CCC(=O)NCc4cccs4)C(=O)N23)cc1 (configuration not stated)	i	nt	i	-73	i
